According to PubChem BioAssay (NCI):
About 79,000 compounds went through this panel and 15% of them were active in at least one assay; those are over-represented in the sample as a whole. Activity calls are given as the source filed them. Rule as the data show it: active = growth inhibition above about 70%; inactive = the rest.

Columns and labels:
[1] = NCI Yeast Anticancer Drug Screen. Data for the rad50 strain (AID 155);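 also: 0% = growth of vehicle-only cultures of the same strain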; conditions: S. cerevisiae rad50 strain growth inhibition; at 50.0 µM; active compounds read high
Summary of the method: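 Cells are treated with compound, grown, and their growth is then scored against vehicle-only cultures of the same repair-deficient yeast strain.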

[2] = NCI Yeast Anticancer Drug Screen. Data for the mec2-1 strain (AID 157); conditions: S. cerevisiae mec2-1 strain, at 50.0 µM, active compounds read high
Summary of the method: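 mec2-1 yeast strain, carrying an alteration in DNA damage repair or cell cycle control, was exposed to compounds; growth inhibition was measured relative to vehicle-treated controls.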

[3] = NCI Yeast Anticancer Drug Screen. Data for the sgs1 mgt1 strain (AID 161);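 also: 0% = growth of cultures given vehicle only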; conditions: S. cerevisiae sgs1 mgt1 strain, at 50.0 µM, active compounds read high
Summary of the method: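 This yeast growth screen uses a strain with defined DNA-repair lesions; compound-treated growth is compared with vehicle-treated growth.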

[4] = NCI Yeast Anticancer Drug Screen. Data for the cln2 rad14 strain (AID 165);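 also: 0% = growth equal to vehicle treated cultures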; conditions: S. cerevisiae cln2 rad14 strain, at 50.0 µM, active compounds read high
Summary of the method: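 Yeast carrying cln2 and rad14 alterations (cell cycle control and DNA damage repair) were exposed to compounds. Growth inhibition was measured against vehicle-treated controls.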

[5] = NCI Yeast Anticancer Drug Screen. Data for the bub3 strain (AID 167); conditions: S. cerevisiae bub3 mutant strain, at 50.0 µM, active compounds read high
Summary of the method: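 Part of a panel of yeast mutants defective in DNA damage repair or cell cycle regulation. Each strain is grown with compound, and inhibition is calculated relative to solvent-treated cultures.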

[6] = NCI Yeast Anticancer Drug Screen. Data for the mlh1 rad18 strain (AID 175); conditions: S. cerevisiae mlh1 rad18 strain growth inhibition; at 50.0 µM; active compounds read high
Summary of the method: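 Growth inhibition of the yeast strain was measured after compound exposure and expressed relative to vehicle-treated controls. The strain carries defined defects in DNA damage repair.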

Measured: growth inhibition

[Cl][Pt][Cl].c1ccc([PH+](c2ccccc2)c2ccccc2)cc1.c1ccc([PH+](c2ccccc2)c2ccccc2)cc1
inactive: [1] -1.7% | [2] 4.75% | [3] -4.95% | [4] -6.6% | [5] -1.6% | [6] -16.9%

[N-]=[N+]=C1C(=O)NN=C1c1ccccc1
inactive: [1] -9.6% | [2] -21.9% | [3] -25.4% | [4] 0.5% | [5] -17.2% | [6] 12.8%

NC1Cc2cc(O)ccc2C1=O (configuration not stated)
inactive: [1] -5.95% | [2] 22.2% | [3] -3.35% | [4] 20.2% | [5] 22.8% | [6] 0.7%

Cn1cnc([N+](=O)[O-])c1[Se]c1nc(N)nc2nc[nH]c12
inactive: [1] -24.1% | [2] -12% | [3] -26.8% | [4] 15.2% | [5] -7.65% | [6] -17.9%

C/C(CCl)=N\NC1=NC(C)(CCl)P(=O)(NNc2ncccn2)S1 (configuration not stated)
inactive: [1] 8.05% | [2] 11.2% | [3] 5.2% | [4] 11% | [5] 8.85% | [6] 7.35%

Cc1ccc(S(=O)(=O)Nc2cc(C)cc(CCN)c2C)cc1
inactive: [1] 17.1% | [2] -11.6% | [3] -14.6% | [4] 4.75% | [5] 5.5% | [6] -10.1%

CC1=C(\C=C/C(C)=C/C=C/C(C)=C/C=C/C=C(C)\C=C\C=C(C)/C=C/C2=C(C)CCCC2(C)C)C(C)(C)CCC1
inactive: [1] 28.8% | [2] 9.35% | [3] 27.1% | [4] 26.4% | [5] 37.2% | [6] 45.5%

C[C@]12CC[C@H](O[C@@H]3O[C@H](CO[C@@H]4O[C@H](CO)[C@@H](O)[C@H](O)[C@H]4O)[C@@H](O)[C@H](O)[C@H]3O)C[C@@H]1CC[C@@H]1[C@@H]2CC[C@]2(C)[C@@H](C3=CC(=O)OC3)CC[C@]12O
inactive: [1] -7.75% | [2] -13.6% | [3] -1.85% | [4] -0.85% | [5] -1.95% | [6] 8.85%

CCN1CCC2OCOC2C1 (configuration not stated)
inactive: [1] 8.5% | [2] 2.85% | [3] 2.9% | [4] 0.5% | [5] -0.05% | [6] 33.6%

COC(=O)c1c(C(=O)OC)c1=[N+]=[N-]
inactive: [1] 5.2% | [2] -5.35% | [3] -0.95% | [4] -10.8% | [5] -0.15% | [6] 6%

CC1OC(=O)C(C(C)C)NC(=O)C(C(C)C)OC(=O)C(C(C)C)NC(=O)C(C)OC(=O)C(C(C)C)NC(=O)C(C(C)C)OC(=O)C(C(C)C)NC(=O)C(C)OC(=O)C(C(C)C)NC(=O)C(C(C)C)OC(=O)C(C(C)C)NC1=O (configuration not stated)
inactive: [1] 31.9% | [2] 38.8% | [3] 45.9% | [4] 25.1% | [5] 16.8% | [6] 42.5%

CCCCOP(=O)(Nc1ccc(Cl)cc1)OCCCC
active: [1] 99.3% | [2] 99.7% | [3] 99.5% | [4] 99.2% | [5] 99.4% | [6] 99.5%

Nc1ccc([N+](=O)[O-])cc1N
inactive: [1] 9.15% | [2] -14.7% | [3] -12.8% | [4] -36.9% | [5] -17.4% | [6] 10.2%

O=C1NC2C(=CC(O)C(O)C2O)c2cc3c(cc21)OCO3 (configuration not stated)
inactive: [1] 29.9% | [2] 44.2% | [3] 35.8% | [4] 47.1% | [5] 39.1% | [6] 37.2%

CC(=O)Oc1cccc(C#N)c1
inactive: [1] -3.1% | [2] 1.25% | [3] 1.7% | [4] -24.8% | [5] 6.65% | [6] 5.05%

CN(CCC(=O)O)C1=Nc2ccc(Cl)cc2C(c2ccccc2)=[N+]([O-])C1
inactive: [1] 1.75% | [2] 6.15% | [3] -14.2% | [4] -1.4% | [5] 16.2% | [6] 6.85%

CCOP(=O)(/C=C/c1cc(OC)ccc1OC)OCC
inactive: [1] -0.05% | [2] -12.8% | [3] -32.4% | [4] -24.5% | [5] -29.8% | [6] -26.1%

O=C(O)C(F)(F)F.O=C(O)C(F)(F)F.[C-]#[O+].[Ru].c1ccc([PH+](c2ccccc2)c2ccccc2)cc1.c1ccc([PH+](c2ccccc2)c2ccccc2)cc1
inactive: [1] 1.5% | [2] 22.2% | [3] 21.9% | [4] -7.45% | [5] -14.9% | [6] 14.3%

CC(=O)[CH-]C(C)=O.F[P-](F)(F)(F)(F)F.[Co+3].[NH-]CC[NH-].[NH-]CC[NH-]
inactive: [1] -1.2% | [2] -15.4% | [3] -12.2% | [4] -29.9% | [5] -4.35% | [6] -5.35%

SCCS
inactive: [1] -20.1% | [2] -5.2% | [3] -14.6% | [4] -5.6% | [5] -27.7% | [6] -25.7%

CCC1(CCSC#N)C(=O)NC(=O)NC1=O
inactive: [1] -7.55% | [2] -8.6% | [3] 11.2% | [4] -14.9% | [5] -3.3% | [6] 3.85%

[N-]=[N+]=CC(=O)c1ccc(Cl)cc1
inactive: [1] 34.5% | [2] 28.4% | [3] 14% | [4] -16.5% | [5] 50.1% | [6] 52.2%

O=C(O)C(CSC(c1ccccc1)(c1ccccc1)c1ccccc1)N1C(=O)c2ccccc2C1=O (configuration not stated)
active: [1] 98.8% | [2] 99.2% | [3] 99.3% | [4] 96.8% | [5] 98.8% | [6] 99%

CC(=O)[CH-]C(C)=O.O=[N+]([O-])O.[NH-]C1CCCCC1[NH-].[Pt+4] (configuration not stated)
active: [1] 97.2% | [2] 98.5% | [3] 94.3% | [4] 98% | [5] 98.8% | [6] 94.8%

Cc1cc2oc(=O)c3c(c2c(O)c1CN1CCOCC1)CCCC3
inactive: [1] 34.1% | [2] 14.4% | [3] 16.5% | [4] 15.6% | [5] 18.1% | [6] 15.8%

Cn1nnnc1NC#N
inactive: [1] -9.15% | [2] 4.85% | [3] 1% | [4] 6.7% | [5] 23.4% | [6] -4.25%

COc1cccc2c1C(=O)c1c(O)c3c(c(O)c1C2=O)C[C@@](O)(C(=O)CO)C[C@@H]3OC1CC(N2CCOCC2C#N)C(O)C(C)O1 (some centres not stated)
active: [1] 90.1% | [2] 91.2% | [3] 92.4% | [4] 89.8% | [5] 90.5% | [6] 91%

CCCCCCP(=O)(O)O.[Zn+2]
inactive: [1] -33.9% | [2] -21.8% | [3] -9.65% | [4] -9.9% | [5] -35.1% | [6] -8.75%

Oc1ccc(Cl)cc1Br
inactive: [1] -2.4% | [2] -14.6% | [3] -1.1% | [4] 12% | [5] -23.4% | [6] -0.15%

COc1ccc(C(OCC2OC(n3ccc(Oc4c(F)c(F)c(F)c(F)c4F)nc3=O)CC2OP(OCCC#N)N(C(C)C)C(C)C)(c2ccccc2)c2ccc(OC)cc2)cc1 (configuration not stated)
inactive: [1] 18.1% | [2] 4.8% | [3] 6.65% | [4] -9.2% | [5] -7.2% | [6] -2.65%

COc1cc2c3c(c1OC)Oc1ccc(cc1)CC1c4c(cc(OC)c(OC)c4Oc4ccc(cc4)CC3N(C)CC2)CCN1C (configuration not stated)
inactive: [1] 2.75% | [2] 11.9% | [3] -11.3% | [4] -8% | [5] -13.6% | [6] -3.65%

OCCC[n+]1cccc2ccccc21
inactive: [1] -11.2% | [2] 9.25% | [3] 1.1% | [4] -41.6% | [5] 0.95% | [6] -1.7%

C=CCn1nnnc1N
inactive: [1] -4.3% | [2] -16.8% | [3] -5.55% | [4] -37.9% | [5] 3.1% | [6] -6.2%

O=CNc1ccccc1
inactive: [1] 18.6% | [2] 1.7% | [3] 0.85% | [4] 6.5% | [5] 7.65% | [6] 7.25%

Oc1ccccc1C=NCCN=Cc1ccccc1O.[Zn+2]
inactive: [1] -29.2% | [2] -2.2% | [3] -25.1% | [4] -53.8% | [5] -7.8% | [6] -17.9%

CN(C)C1CCNCC1
inactive: [1] 19.7% | [2] 5.2% | [3] 17% | [4] 4.75% | [5] 4.6% | [6] -1.5%

O=C(Nc1cccc(S(=O)(=O)F)c1)/C(=C/c1ccc([N+](=O)[O-])cc1)c1ccccc1
active: [1] 88.5% | [2] 86% | [3] 86.7% | [4] 79.2% | [5] 81.2% | [6] 88.2%
